{"source": "PubChem BioAssay (Tox21)", "note": "Inconclusive results are not listed. Where a call stands in place of a potency, no number is given. Active and inactive are the calls of the source. Calls come from the whole dose curve; as a rule, active = well fitted activation curve with a large enough effect in the repeat runs; inconclusive = weak or mixed curves; inactive = flat fitted curve, though single readings scatter. Potency is the fitted concentration of half-maximal effect."}
{"test": "A CellTox Green Cytotoxicity Assay to monitor cytotoxicity in HepG2 cells - 8 hour (AID 1224890); note: nearly all actives have a fitted effect of over 45% in size", "conditions": "CellTox Green fluorescence; series mostly up to 76.8 µM", "text": "National Center for Advancing Translational Sciences [NCATS]\nNIH Chemical Genomics Center [NCGC]\nU.S. Environmental Protection Agency [EPA]\nNational Institutes of Environmental Health Sciences [NIEHS]\nNational Toxicology Program [NTP]\nCell-based models are critical for drug discovery. Determining the natural cytotoxic effects resulting from test compounds is an essential research activity. A CellTox Green Cytotoxicity Assay to monitor cytotoxicity in real time of continues cell culture during 40 hours of the compound treatment was used to screen Tox21 10K library compounds in HepG2 cells. CellTox Green Cytotoxicity Assay is a nonlytic, homogeneous, biofluorescent method to measure cytotoxicity in cell culture after experimental manipulation. The assay system uses a proprietary asymmetric cyanine dye that is excluded from viable cells but preferentially stains the dead cell's DNA. […] Viable cells produce no appreciable increases in fluorescence. Therefore, the fluorescence signal produced by the binding interaction with dead cell DNA is proportional to cytotoxicity.\nThe mixture of HepG2 cell suspension and reagents were dispensed at 600cells/6 ul/well in 1536-well tissue culture treated black solid bottom plates using a Multidrop dispenser. After the assay plates were incubated at a 37 C/5% CO2 incubator for 5 hours, 23 nL of compounds dissolved in DMSO, positive and negative controls was transferred to the assay plate by a pintool work station. The plates were incubated at 37 C for 40 hours. The fluorescence intensity were measured at 0h, 8h, 16h, 24h, 32h and 40h time points using ViewLux plate reader during compound treatment."}
{"smiles": "Cn1cnc2c(F)c(Nc3ccc(Br)cc3Cl)c(C(=O)NOCCO)cc21", "Potency": "inactive"}
{"smiles": "CCOc1ccccc1N", "Potency": "inactive"}
{"smiles": "CCCCCCn1c(=O)c2c(ncn2C)n(C)c1=O", "Potency": "inactive"}
{"smiles": "Cc1ccc(C(C)C)cc1O", "Potency": "inactive"}
{"smiles": "CCCCCCCCCCCCOCCOS(=O)(=O)O", "Potency": "54.9 µM (active)"}
{"smiles": "COc1ccccc1OCC(O)COC(N)=O", "note": "(stereo not given)", "Potency": "inactive"}
{"smiles": "CC(=O)OC1C2(C)CCC(C2)C1(C)C", "note": "(stereo not given)", "Potency": "inactive"}
{"smiles": "O=C1CCCc2ccccc21", "Potency": "inactive"}
{"smiles": "O=C(Cl)c1cccc([N+](=O)[O-])c1", "Potency": "inactive"}
{"smiles": "CC(C)NC[C@@H](O)COc1cccc2ccccc12", "Potency": "inactive"}
{"smiles": "NC/C=C/C(=O)O", "Potency": "inactive"}
{"smiles": "C/C(=N\\O)[C@@H](C)NCC(C)(C)CN[C@H](C)/C(C)=N/O", "Potency": "inactive"}
{"smiles": "NS(=O)(=O)c1cc(-c2nn[nH]n2)c(NCc2cccs2)cc1Cl", "Potency": "inactive"}
{"smiles": "COC(=O)c1ccc(OC)cc1", "Potency": "inactive"}
{"smiles": "CC1=NN(c2cc(Cl)c(S(=O)(=O)O)cc2Cl)C(=O)C1N=Nc1ccc(S(=O)(=O)O)cc1", "note": "(stereo not given)", "Potency": "inactive"}
{"smiles": "O=Cc1ccc(F)c(Br)c1", "Potency": "inactive"}
{"smiles": "COC(=O)C(C)O", "note": "(stereo not given)", "Potency": "inactive"}
{"smiles": "CCOC(=O)C1CC(=O)C(=C(O)C2CC2)C(=O)C1", "note": "(stereo not given)", "Potency": "inactive"}
{"smiles": "O=S(=O)(O)C(F)(F)F", "Potency": "inactive"}
{"smiles": "CCCCCCCCOC(=O)CCCCCCCCC(=O)OCCCCCCCC", "Potency": "inactive"}
{"smiles": "C[C@@H](N)C(=O)O", "Potency": "inactive"}
{"smiles": "CCCNC(C)(C)COC(=O)c1ccccc1", "Potency": "inactive"}
{"smiles": "Cc1cccc(C)c1NC(=O)CN1CCCCCC1", "Potency": "inactive"}
{"smiles": "Cc1ccc(C)c(N)c1", "Potency": "inactive"}
{"smiles": "CN(C)Cc1ccccc1", "Potency": "inactive"}
{"smiles": "CCOC(=O)COc1ccc2c(c1)CC(NCC(O)c1cccc(Cl)c1)CC2", "note": "(stereo not given)", "Potency": "44 µM (active)"}
{"smiles": "CCCC(CCC)(C(=O)OCC)C(=O)OCC", "Potency": "inactive"}
{"smiles": "Cc1cc(S(=O)(=O)O)c(N)cc1Cl", "Potency": "inactive"}
{"smiles": "C=CC(C)(O)CC/C=C(\\C)CCC=C(C)C", "note": "(stereo not given)", "Potency": "19.5 µM (active)"}
{"smiles": "CC1=C(O)C(=O)OC1C", "note": "(stereo not given)", "Potency": "inactive"}
{"smiles": "C1CCOC1", "Potency": "inactive"}
{"smiles": "O=C1CCCCCCCCCCC(=O)OCCO1", "Potency": "inactive"}
{"smiles": "COc1ccccc1N1CCN(CCCNc2cc(=O)n(C)c(=O)n2C)CC1", "Potency": "inactive"}
{"smiles": "O=C1N(c2ccccc2)c2ccccc2C1(Cc1ccncc1)Cc1ccncc1", "Potency": "inactive"}
{"smiles": "CC(C)C(=O)OC/C=C/c1ccccc1", "Potency": "inactive"}
{"smiles": "COc1cc2c(cc1N)oc1ccccc12", "Potency": "inactive"}
{"smiles": "O=Cc1ccc(O)c(O)c1O", "Potency": "inactive"}
{"smiles": "CC(C)(C)c1ccc(OC(=O)c2ccccc2O)cc1", "Potency": "inactive"}
{"smiles": "OCCN(CCO)CCN(CCO)CCO", "Potency": "inactive"}
{"smiles": "CCCCCCC", "Potency": "inactive"}
